Among the data in PubChem BioAssay (NCATS) are Potency and viability values, retold here.

Inconclusive results are not listed. Values without a mark were called inactive. Calls of active or inactive are those of the source. Calls come from the whole dose curve; as a rule, active = well fitted curve in the direction sought with a large enough effect; inconclusive = small, poorly fitted or top-dose-only effect, or another doubt; inactive = no such curve, though single readings can be large; an effect the other way counts as inactive or inconclusive.

Assay [1] is described as follows: Quantitative High-Throughput drug screen in 47 multiple myeloma cell lines against the NCATS MIPE library collection: KMS12PE_JCRB cell viability assay (AID 1918972). Note: nearly all actives have a fitted effect of over 30% in size. Put shortly: (§1)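 Steps: seed 500 cells per well; pin-transfer MIPE 4.0 library; incubate 48 h at 37C, 5% CO2, humidified; add CellTiter-Glo, 5 min room temperature; read luminescence.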
A short description of assay [2]: Quantitative High-Throughput drug screen in 47 multiple myeloma cell lines against the NCATS MIPE library collection: KMS20_JCRB cell viability assay (AID 1918973). Note: nearly all actives have a fitted effect of over 45% in size. The essentials: as §1
The nature of assay [3]: Quantitative High-Throughput drug screen in 47 multiple myeloma cell lines against the NCATS MIPE library collection: MM1S_ATCC cell viability assay (AID 1918980). Note: nearly all actives have a fitted effect of over 45% in size. Put shortly:
(§2)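 Inhibition of viability over 48 h was scored by ATP content (CellTiter-Glo) in 500-cell wells. Zero and full viability were defined by media-only and DMSO-only wells.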

Assay [4] in a line: Quantitative High-Throughput drug screen in 47 multiple myeloma cell lines against the NCATS MIPE library collection: L363_DSMZ cell viability assay (AID 1918984). Note: nearly all actives have a fitted effect of over 40% in size. Put shortly: as §2
Assay [5] can be described thus: Quantitative High-Throughput drug screen in 47 multiple myeloma cell lines against the NCATS MIPE library collection: OCIMY7_PLB cell viability assay (AID 1918987). Note: nearly all actives have a fitted effect of over 65% in size. Put shortly: as §2
The nature of assay [6]: Quantitative High-Throughput drug screen in 47 multiple myeloma cell lines against the NCATS MIPE library collection: OPM1_PLB cell viability assay (AID 1918989). Note: nearly all actives have a fitted effect of over 40% in size. Put shortly: as §2
Assay [7] in a line: Quantitative High-Throughput drug screen in 47 multiple myeloma cell lines against the NCATS MIPE library collection: U266_ATCC cell viability assay (AID 1919864). Note: nearly all actives have a fitted effect of over 35% in size. The essentials: as §2
Assay [8] is described as follows: Quantitative High-Throughput drug screen in 47 multiple myeloma cell lines against the NCATS MIPE library collection: XG6_PLB cell viability assay (AID 1919865). Note: nearly all actives have a fitted effect of over 40% in size. The essentials:
as §2

The nature of assay [9]: Quantitative High-Throughput drug screen in 47 multiple myeloma cell lines against the NCATS MIPE library collection: KMS26_JCRB cell viability assay (AID 1918975). Note: nearly all actives have a fitted effect of over 45% in size. Put shortly:
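Myeloma cell lines, 500 cells per well, exposed to MIPE 4.0 library compounds for 48 h at 37C, 5% CO2. Viability from ATP by CellTiter-Glo luminescence; normalised to DMSO (100%) and media-only (0%) wells.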

Assay [10] is described as follows: Quantitative High-Throughput drug screen in 47 multiple myeloma cell lines against the NCATS MIPE library collection: MOLP8_DSMZ cell viability assay (AID 1918977). Note: nearly all actives have a fitted effect of over 45% in size. Put shortly:
as §2

Assay [11] can be described thus: Quantitative High-Throughput drug screen in 47 multiple myeloma cell lines against the NCATS MIPE library collection: NCIH929_DSMZ cell viability assay (AID 1918978). Note: nearly all actives have a fitted effect of over 35% in size. Put shortly:
as §2

Assay [12] can be described thus: Quantitative High-Throughput drug screen in 47 multiple myeloma cell lines against the NCATS MIPE library collection: OCIMY1_PLB cell viability assay (AID 1918979). Note: nearly all actives have a fitted effect of over 35% in size. Put shortly:
as §2

The nature of assay [13]: Quantitative High-Throughput drug screen in 47 multiple myeloma cell lines against the NCATS MIPE library collection: MM1R_ATCC cell viability assay (AID 1918981). Note: nearly all actives have a fitted effect of over 35% in size. Put shortly: as §2
Assay [14] can be described thus: Quantitative High-Throughput drug screen in 47 multiple myeloma cell lines against the NCATS MIPE library collection: LP1_DSMZ cell viability assay (AID 1918982). Note: nearly all actives have a fitted effect of over 35% in size. Put shortly:
as §2

Assay [15] in a line: Quantitative High-Throughput drug screen in 47 multiple myeloma cell lines against the NCATS MIPE library collection: KMS28PE_JCRB cell viability assay (AID 1918983). Note: nearly all actives have a fitted effect of over 35% in size. The essentials: as §2
Assay [16] can be described thus: Quantitative High-Throughput drug screen in 47 multiple myeloma cell lines against the NCATS MIPE library collection: KMS34_JCRB cell viability assay (AID 1918985). Note: nearly all actives have a fitted effect of over 40% in size. The essentials: as §2
Assay [17] in a line: Quantitative High-Throughput drug screen in 47 multiple myeloma cell lines against the NCATS MIPE library collection: SKMM1_PLB cell viability assay (AID 1919863). Note: nearly all actives have a fitted effect of over 35% in size. Conditions: SKMM1 myeloma viability, CellTiter-Glo ATP, 48 h; viability: stronger effect = lower value. The essentials: as §2
Assay [18] in a line: Quantitative High-Throughput drug screen in 47 multiple myeloma cell lines against the NCATS MIPE library collection: KMS21BM_JCRB cell viability assay (AID 1918974). Conditions: ATP luminescence, 48 h; viability: at 45.8 µM (top of the series) unless noted. The essentials: as §1
Assay [19] can be described thus: Quantitative High-Throughput drug screen in 47 multiple myeloma cell lines against the NCATS MIPE library collection: MMM1_PLB cell viability assay (AID 1918976). Note: nearly all actives have a fitted effect of over 35% in size. The essentials:
as §2

Assay [20] can be described thus: Quantitative High-Throughput drug screen in 47 multiple myeloma cell lines against the NCATS MIPE library collection: OCIMY5_PLB cell viability assay (AID 1918988). Note: nearly all actives have a fitted effect of over 65% in size. The essentials:
as §2
Potency is the fitted concentration of half-maximal effect.

For `O=C(NCC1CCCCN1)c1cc(OCC(F)(F)F)ccc1OCC(F)(F)F` (centres undefined), the Potency was 2.09 µM (active) in assay [1]; 7.43 µM (active) in assay [2]; 8.33 µM (active) in assay [3]; 0.743 µM (active) in assay [4]; 7.43 µM (active) in assay [5]; 9.35 µM (active) in [6]. Further, the figures for the Potency in assay [7] and in assay [8] were 9.35 µM (active) and 3.32 µM (active), respectively.

On to `CCOC(=O)C1=C[C@@H](OC(CC)CC)[C@H](NC(C)=O)[C@@H](N)C1`, for which the Potency result in assay [1], in assay [2], in assay [9], in assay [10], in assay [11] and in assay [12] was “inactive” throughout. The Potency entry in assay [13], in assay [14], in [15], in assay [16], in [6] and in assay [8] was “inactive” in each case. In addition, the viability in [17] was 108%.

`c1cnc2cc3c(cc2n1)C1CNCC3C1`: the Potency entry in [1], in assay [18], in assay [9], in assay [10], in assay [12] and in [13] was “inactive” throughout. The Potency result in assay [14], in assay [15], in assay [16], in assay [6] and in assay [7] was “inactive” in each case.

`COc1c(O)cc2c(c1O)[C@@H]1O[C@H](CO)[C@@H](O)[C@H](O)[C@H]1OC2=O`: the Potency entry in [1], in assay [2], in assay [9], in assay [11], in assay [12] and in [3] was “inactive” throughout. Also, the Potency result in assay [13], in assay [14], in [15], in [4], in assay [5] and in assay [20] was “inactive” each time. Moreover, the Potency result in assay [6] and in assay [7] was “inactive” throughout. The Potency in [19] was 2.35 µM (active).

With `CCN(CC)CCOc1ccc(Nc2ncc3cc(-c4c(Cl)cccc4Cl)c(=O)n(C)c3n2)cc1`, the Potency in [1] was 0.0105 µM (active); in assay [2], 0.001 µM (active); in assay [9] it was 5.26 µM (active); in assay [10], 0.059 µM (active); in assay [11] it was 1.87 µM (active); in [12], 2.96 µM (active). Moreover, the Potency in assay [3] is 2.35 µM (active); in assay [13], 1.32 µM (active); in assay [14], 1.87 µM (active); in [15], 1.18 µM (active); in [16], 0.166 µM (active); in assay [5], 1.48 µM (active). The Potency is 0.105 µM (active) in assay [20]; 0.0187 µM (active) in assay [6]; 5.26 µM (active) in assay [17]; 10.5 µM (active) in assay [7]; 0.0296 µM (active) in [8].

Take `CC(C)(S)[C@@H](N)C(=O)O`: the Potency entry in assay [1], in [18], in assay [9], in assay [10], in assay [12] and in assay [14] was “inactive” in each case. In addition, the Potency result in assay [15], in assay [4], in assay [5], in assay [6] and in assay [8] was “inactive” each time. Also, the viability in [17] was 133%.

On to `Cc1cc(Cl)ccc1OCCCC(=O)NO`, for which the Potency was 14.8 µM (active) in [1]; 8.33 µM (active) in assay [9]; 2.64 µM (active) in [19]; 2.64 µM (active) in assay [11]; 1.18 µM (active) in assay [3]; 23.5 µM (active) in assay [13]. Also, the Potency in assay [14] is 26.4 µM (active); in assay [16], 26.4 µM (active); in assay [5] it was 0.59 µM (active); in assay [6], 20.9 µM (active); in assay [7], 14.8 µM (active); in assay [8] it was 1.05 µM (active). The Potency result in assay [10] is “inactive”.

Take `Nc1nc(N)c(N=O)c(OCC2CCCCC2)n1`: the Potency in assay [1] was 4.69 µM (active); in [2], 4.69 µM (active); in assay [9] it was 13.2 µM (active); in assay [10], 5.26 µM (active); in assay [11], 5.26 µM (active); in [3] it was 13.2 µM (active). In addition, the Potency in assay [13] is 14.8 µM (active); in assay [15], 14.8 µM (active); in assay [4], 2.64 µM (active); in assay [16], 11.8 µM (active); in assay [5], 1.48 µM (active); in assay [20] it was 13.2 µM (active). Besides, the Potency in [6] is 7.43 µM (active); in assay [7], 16.6 µM (active); in assay [8], 2.96 µM (active).

For `O=C(OC1C[C@H]2CC[C@@H](C1)[N+]21CCCC1)C(O)(c1ccccc1)c1ccccc1` (some centres undefined), the Potency result in [1], in assay [18], in assay [9], in assay [10], in assay [11] and in [3] was “inactive” in each case. In addition, the Potency result in assay [13], in assay [14], in assay [15], in assay [4], in [5] and in assay [20] was “inactive” in each case. The Potency entry in assay [6] and in assay [8] was “inactive” throughout. Moreover, the viability in assay [17] was 138%.

On to `CN(C)c1ccc2nc3ccc(=[N+](C)C)cc-3sc2c1`, for which the Potency was 5.9 µM (active) in assay [1]; 1.48 µM (active) in assay [18]; 1.32 µM (active) in assay [9]; 5.26 µM (active) in [19]; 3.32 µM (active) in assay [10]; 6.62 µM (active) in assay [11]. Moreover, the Potency in [12] is 1.48 µM (active); in assay [3], 2.64 µM (active); in assay [13], 1.05 µM (active); in assay [14] it was 4.69 µM (active); in assay [15] it was 5.9 µM (active); in [4], 3.72 µM (active). Also, the Potency was 0.59 µM (active) in assay [16]; 2.35 µM (active) in assay [5]; 3.72 µM (active) in assay [6]; 1.66 µM (active) in assay [17]; 8.33 µM (active) in assay [7]; 5.26 µM (active) in assay [8].

With `O=C(CS(=O)Cc1ccco1)NCC=CCOc1cc(CN2CCCCC2)ccn1` (centres undefined), the Potency result in assay [1], in [2], in assay [12], in [13], in assay [14] and in assay [15] was “inactive” each time. Also, the Potency entry in [4], in assay [16] and in assay [7] was “inactive” throughout. In addition, the viability in assay [17] is 134%. Moreover, the Potency in assay [8] is 14.8 µM (active).

On to `Clc1ccc(C(Cn2ccnc2)OCc2ccc(Sc3ccccc3)cc2)c(Cl)c1` (centres undefined), for which the Potency was 18.7 µM (active) in assay [1]; 26.4 µM (active) in [18]; 23.5 µM (active) in [19]; 18.7 µM (active) in assay [3]; 26.4 µM (active) in assay [13]; 23.5 µM (active) in [14]. The figures for the Potency in assay [4] and in assay [5] were 20.9 µM (active) and 26.4 µM (active), respectively. Further, the Potency result in assay [7] was “inactive”.

On to `CS(=O)(=O)OCCCCOS(C)(=O)=O`, for which the Potency result in assay [1], in assay [2], in [11], in [12], in assay [3] and in assay [16] was “inactive” each time. Also, the Potency entry in [5], in [6] and in assay [8] was “inactive” each time. In addition, the Potency in assay [19] was 16.6 µM (active); in assay [13], 3.72 µM (active); in assay [15], 13.2 µM (active).

In the case of `CC1(C)C(=O)N(CCN2CCC(C(=O)c3ccc(F)cc3)CC2)c2ccccc21`, the Potency in assay [1] is 10.5 µM (active); in assay [2], 4.18 µM (active); in assay [12], 7.43 µM (active); in assay [3], 20.9 µM (active); in assay [13] it was 16.6 µM (active); in assay [4], 13.2 µM (active). Further, the Potency in assay [6] was 10.5 µM (active); in assay [8], 4.69 µM (active). In addition, the Potency result in assay [15] was “inactive”.

For `Clc1ccc(C(Cn2ccnc2)OCc2c(Cl)cccc2Cl)c(Cl)c1` (centres undefined), the Potency in assay [1] is 14.8 µM (active); in assay [18] it was 20.9 µM (active); in assay [4], 18.7 µM (active); in [5], 29.6 µM (active); in [17] it was 26.4 µM (active); in [8] it was 26.4 µM (active).

One may read the viability as a read-out of living cells in per cent, often relative to untreated cells.
